# Results taken from PubChem BioAssay.
# Values joined by “and” are separate entries in the source; they are usually repeats but may differ in a detail not shown here. Equal entries are not always repeated. Active and inactive are the calls of the source. Rule as the data show it, unless noted: active = parasite load remaining mostly below about 12% (no sharp cut-off); inactive = mostly above about 10%.
# What was measured:
# [1] = Wnt pathway potentiators raising nuclear beta-catenin – imaging, WNT3A-conditioned medium, mouse C2C12, NPC library, primary screen (AID 1117326; in the data active = nuclear beta-catenin stimulation mostly above about 4.2%, no sharp cut-off; inactive = mostly below about 10%); settings: stronger effect = higher value
# [2] = stimulators of insulin release from INS-1E, primary screen, cell-based, 5 mM glucose, NPC library (AID 1117329;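 active = compound raises insulin release from rat beta cells at 5 mM glucose, no numeric limit stated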); settings: rat INS-1E insulin secretion, at 10 µM, stronger effect = higher value
# [3] = growth inhibition of GSK3B-pretreated HCT116 cells – cell-based, CellTiter-Glo, 0.2 to 20 µM (AID 1117336;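 active = compounds lowering colon cancer cell viability after pretreatment blocking the GSK3B kinase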); settings: HCT116 viability after GSK3B inhibitor, at 20 µM, stronger effect = higher value
# [4] = inhibition of endothelial tube formation, primary screen, imaging, VEGF stimulated, CD31 staining, tube area, NPC library (AID 1117340;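 active = compound that reduces growth-factor-driven endothelial tube area in a mixed cell culture, no cutoff stated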); settings: VEGF-stimulated ADSC/ECFC co-culture, at 10 µM, stronger effect = higher value
# [5] = GLP1 release stimulators, primary, NCI-H716, NPC library (AID 1117341;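 active = compound raises GLP1 secretion from the human gut endocrine cells, with no numeric limit stated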); settings: NCI-H716 cells, at 10 µM, stronger effect = higher value
# [6] = HCT116 colon cancer cell growth inhibition, primary screen, CellTiter-Glo luminescence, NPC library (AID 1117342;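 active = compounds that lower survival of HCT116 colon cancer cells in the luminescence readout, no numeric limit stated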); settings: at 20 µM (top of the series)
# [7] = reduced SW480 viability measured with CellTiter-Glo, NPC library, primary (AID 1117343;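 active = compounds that lower viability of the colon cancer cells in the luminescence readout, with no numeric limit stated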); settings: CellTiter-Glo luminescence; at 20 µM (top of the series)
# [8] = NPC library primary testing for decreased DLD-1 cell viability via CellTiter-Glo (AID 1117346;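 active = compounds that lower survival of DLD-1 colon cancer cells in the luminescence readout, no cutoff given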); settings: DLD-1 viability, CellTiter-Glo luminescence; at 20 µM (top of the series)
# [9] = target: 6-phosphogluconate dehydrogenase, decarboxylating (Homo sapiens) (UniProt P52209); assay: inhibition of human phosphogluconate dehydrogenase – biochemical, recombinant enzyme, NADPH absorbance, primary screen (AID 1159550;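 active = at least 20% inhibition of 6-phosphogluconate dehydrogenase activity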); settings: recombinant 6PGD, NADPH absorbance 341 nm; at 10 µM; stronger effect = higher value
# [10] = EMT-state selective cytotoxicity in co-culture – imaging, PC-3E GFP, TEM4-18 mCherry, primary screen (AID 1345086;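 active = compounds killing one labelled cell type while sparing the other, by normalised counts and ratio limits, not self-fluorescent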;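 as to all read-outs here: cells exposed to compound for 72 h before imaging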;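 as to red/green cell ratio (normalised): normalised mesenchymal count divided by normalised epithelial count so high means epithelial killing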); settings: PC-3E GFP / TEM4-18 mCherry co-culture, imaging cell counts, at 1 µM; for red/green cell ratio (normalised): actives lie on both sides
# [11] = tested on: Aerobactin synthetase IucA (Klebsiella pneumoniae hvKP1); assay: IucA enzyme inhibition, primary screen, biochemical, Spectrum library (AID 1346200; call rule not given here;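 also: 100% = wells without compound and 0% = wells lacking enzyme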); settings: malachite green pyrophosphate, A620, at 8 µM, stronger effect = lower value
# [12] = viability loss with induced miR-34 in A549 – imaging, A549 dox-inducible miR-34, nuclei and caspase counts, primary screen (AID 1347080;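 active = compounds whose cell count with miR-34 switched on is under 0.7 times the count with it off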); settings: A549 miR-34 inducible, Hoechst nuclei count, 48 h
# [13] = target: NAD(+) hydrolase SARM1 (Homo sapiens) (UniProt Q6SZW1); assay: blocking NAD cleavage by SARM1 SAM-TIR – cell lysate, NAD-Glo luminescence (AID 1508614;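 active = compound whose remaining NAD level is above about 45 nM, limit read from the data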;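 also: higher remaining NAD means stronger inhibition of SARM1 NADase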); settings: SAM-TIR HEK293T lysate NADase, at 1 µM, stronger effect = higher value
# [14] = target: Mitogen-activated protein kinase 7 (Homo sapiens) (UniProt Q13164); assay: Gal4-ERK5 driven luciferase induction – cell-based, HTS, primary screen (AID 1508626;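 active = luciferase signal above three times the same-plate solvent-only control wells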;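 also: luciferase driven by Gal4-ERK5 fusion binding five Gal4 sites before minimal TATA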); settings: HeLa Gal4-ERK5 transactivation, 18 h, at 5 µM, stronger effect = higher value
# [15] = P. berghei load reduction in hepatocytes – cell-based, HepG2, luciferase luminescence, HepG2 viability, primary screen (AID 624349);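 also: 100% = mean of DMSO negative control wells on the same plate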; settings: P. berghei liver stage in HepG2, luciferase luminescence, concentration not given here; parasite load remaining: stronger effect = lower value; viability: measured here: HepG2 viability without parasites
# [16] = galactose survival enhancers in mitochondrial complex I cybrids – cell-based, galactose medium, ATP luminescence, primary screen (AID 1645843;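 active = z-score of at least 1.8 in each of two replicates, scored against plate mean and spread of sample wells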;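 also: positive z means more ATP and so rescue of galactose-driven cybrid death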); settings: complex I mutant cybrid cells, 72 h, stronger effect = higher value
# [17] = yeast 75Q aggregation reduction – 75Q-TubU reporter (AID 1593); settings: Yeast 75Q polyglutamine aggregation reporter
# [18] = blockers of cytochrome c efflux from mitochondria – biochemical, purified mitochondria (AID 1603); settings: stronger effect = lower value;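 also: mouse liver mitochondria challenged with calcium chloride; signal normalized to the plate average as 100%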
# [19] = polyglutamine aggregate formation blockers (AID 1604); settings: polyglutamine-induced protein aggregation inhibition assay; stronger effect = higher value; tested at 2.5 µM
# [20] = MELAS cybrid and Rieske KO viability enhancers – cell-based, MELAS cybrids, Rieske KO mouse fibroblasts, CellTiter-Glo, primary screen (AID 1508586;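 active = mean z-score across replicates of 1.96 or higher in either the MELAS or the Rieske mutant cell line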;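 also: z relative to plate mean and SD of compound and empty wells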); settings: low glucose
# [21] = measured here: epithelial PC-3E GFP cell survival
# [22] = measured here: mesenchymal TEM4-18 mCherry cell survival
# [23] = measured here: relative caspase fold change +Dox/-Dox
# [24] = measured here: total cells with miR-34 induction, stronger effect = lower value
# [25] = measured here: total cells without miR-34 induction
# [26] = MELAS cybrid survival, CellTiter-Glo 48 h, stronger effect = higher value
# [27] = Rieske KO mouse fibroblast survival, CellTiter-Glo 72 h
# Chain of 6-phosphogluconate dehydrogenase, decarboxylating (Homo sapiens) (P52209 whole entry, looked up): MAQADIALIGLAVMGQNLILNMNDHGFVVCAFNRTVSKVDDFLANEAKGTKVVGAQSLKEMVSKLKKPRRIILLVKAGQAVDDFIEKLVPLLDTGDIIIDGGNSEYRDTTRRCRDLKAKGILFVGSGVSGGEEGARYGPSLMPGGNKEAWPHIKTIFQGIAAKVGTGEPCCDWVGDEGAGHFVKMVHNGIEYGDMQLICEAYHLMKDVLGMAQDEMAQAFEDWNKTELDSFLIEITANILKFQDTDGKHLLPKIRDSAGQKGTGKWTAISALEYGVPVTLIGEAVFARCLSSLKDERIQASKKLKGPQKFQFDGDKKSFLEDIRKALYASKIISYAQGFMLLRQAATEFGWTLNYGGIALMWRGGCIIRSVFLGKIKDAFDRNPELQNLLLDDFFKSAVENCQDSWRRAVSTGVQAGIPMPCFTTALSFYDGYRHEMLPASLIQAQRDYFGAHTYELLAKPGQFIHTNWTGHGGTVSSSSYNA
# Chain of Mitogen-activated protein kinase 7 (Homo sapiens) (Q13164 whole entry, looked up, the tested form may be a part): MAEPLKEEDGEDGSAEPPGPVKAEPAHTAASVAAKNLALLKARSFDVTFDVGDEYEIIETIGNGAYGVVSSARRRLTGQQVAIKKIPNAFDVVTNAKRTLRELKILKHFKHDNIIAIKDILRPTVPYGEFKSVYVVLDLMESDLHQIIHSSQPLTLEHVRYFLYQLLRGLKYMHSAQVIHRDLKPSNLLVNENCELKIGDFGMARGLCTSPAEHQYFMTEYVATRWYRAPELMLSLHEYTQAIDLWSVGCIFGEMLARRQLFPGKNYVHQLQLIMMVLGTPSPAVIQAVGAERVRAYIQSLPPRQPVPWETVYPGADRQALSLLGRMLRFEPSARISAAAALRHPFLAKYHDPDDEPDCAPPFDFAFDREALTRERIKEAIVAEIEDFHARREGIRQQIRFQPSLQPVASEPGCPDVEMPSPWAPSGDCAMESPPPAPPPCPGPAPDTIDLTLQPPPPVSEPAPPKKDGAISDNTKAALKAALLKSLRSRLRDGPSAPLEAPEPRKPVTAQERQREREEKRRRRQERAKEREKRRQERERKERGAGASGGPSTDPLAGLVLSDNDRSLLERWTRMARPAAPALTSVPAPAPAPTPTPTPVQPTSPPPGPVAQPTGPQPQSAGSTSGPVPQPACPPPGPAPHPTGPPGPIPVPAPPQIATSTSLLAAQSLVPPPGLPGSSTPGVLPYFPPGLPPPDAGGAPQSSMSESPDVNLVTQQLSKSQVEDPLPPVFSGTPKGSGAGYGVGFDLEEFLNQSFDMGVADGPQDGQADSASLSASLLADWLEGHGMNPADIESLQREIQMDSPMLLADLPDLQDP
# Chain of NAD(+) hydrolase SARM1 (Homo sapiens) (Q6SZW1 whole entry, looked up, the tested form may be a part): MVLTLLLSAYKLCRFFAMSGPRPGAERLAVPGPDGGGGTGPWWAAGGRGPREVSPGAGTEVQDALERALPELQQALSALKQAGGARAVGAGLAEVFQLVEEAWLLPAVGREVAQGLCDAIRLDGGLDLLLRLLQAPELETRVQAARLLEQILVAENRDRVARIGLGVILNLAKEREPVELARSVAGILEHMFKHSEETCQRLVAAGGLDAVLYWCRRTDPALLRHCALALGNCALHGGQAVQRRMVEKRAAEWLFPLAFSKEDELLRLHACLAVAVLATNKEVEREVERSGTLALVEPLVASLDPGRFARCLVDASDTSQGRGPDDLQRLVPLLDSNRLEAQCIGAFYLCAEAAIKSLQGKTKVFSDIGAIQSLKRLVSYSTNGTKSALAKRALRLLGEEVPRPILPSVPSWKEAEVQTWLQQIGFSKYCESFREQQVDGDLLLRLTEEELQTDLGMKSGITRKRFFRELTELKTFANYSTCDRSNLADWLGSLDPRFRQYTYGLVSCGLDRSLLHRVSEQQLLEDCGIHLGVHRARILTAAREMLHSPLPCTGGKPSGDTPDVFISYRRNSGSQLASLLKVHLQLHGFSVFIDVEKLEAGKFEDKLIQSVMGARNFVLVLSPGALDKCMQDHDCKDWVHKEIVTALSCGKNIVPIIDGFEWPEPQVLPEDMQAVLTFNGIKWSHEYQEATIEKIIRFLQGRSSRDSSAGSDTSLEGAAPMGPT
compound,measurement,setting,value
CCOP(=S)(OCC)Oc1cc(C)nc(C(C)C)n1,nuclear beta-catenin stimulation,[1]; at 10 µM,-0.5% (inactive)
same,nuclear beta-catenin stimulation,"[1]; stimulation, at 2 µM",0.1%
same,insulin secretion stimulation,[2],0.4% (inactive)
same,viability decrease,[3],-71.8% (inactive)
same,tube area decrease,[4],0.2% (inactive)
same,GLP1 secretion stimulation,[5],-1.4% (inactive)
same,inhibition of viability,[6],11.6% (inactive)
same,viability decrease (inhibition),[7],34% (inactive)
same,viability decrease (inhibition),[8],2.6% (inactive)
same,inhibition,[9],-22.8% (inactive)
same,red/green cell ratio (normalised),[10],1 (inactive)
same,normalised cell number,[10]; [21],1
same,normalised cell number,[10]; [22],1
same,activity remaining,[11],77.6% (inactive)
same,fold change,[12]; stronger effect = lower value,0.932 (inactive)
same,fold change,[12]; [23],1.33
same,cell count,[12]; [24],9160
same,cell count,[12]; [25],9830
same,remaining NAD,[13],10 nM (inactive)
C[C@H]1O[C@@H](O[C@H]2[C@@H](O)C[C@H](O[C@H]3[C@@H](O)C[C@H](O[C@H]4CC[C@@]5(C)[C@H](CC[C@@H]6[C@@H]5CC[C@]5(C)[C@@H](C7=CC(=O)OC7)CC[C@]65O)C4)O[C@@H]3C)O[C@@H]2C)C[C@H](O)[C@@H]1O,nuclear beta-catenin stimulation,[1]; at 10 µM,1.3% (inactive)
same,nuclear beta-catenin stimulation,"[1]; stimulation, at 2 µM",1.9%
same,insulin secretion stimulation,[2],0.25% (inactive)
same,viability decrease,[3],84.5% (active)
same,tube area decrease,[4],112% (active)
same,GLP1 secretion stimulation,[5],11.6% (inactive)
same,inhibition of viability,[6],61.8% (active)
same,viability decrease (inhibition),[7],75.8% (active)
same,viability decrease (inhibition),[8],84.5% (active)
same,inhibition,[9],-0.54% (inactive)
same,remaining NAD,[13],10 nM (inactive)
same,luciferase signal,[14],24 AU (inactive)
N[C@@H]1C[C@H]1c1ccccc1,parasite load remaining,[15],105% (inactive)
same,viability,[15],90.9%
same,nuclear beta-catenin stimulation,[1]; at 10 µM,1.6% (inactive)
same,nuclear beta-catenin stimulation,"[1]; stimulation, at 2 µM",2.1%
same,insulin secretion stimulation,[2],0.5% (active)
same,viability decrease,[3],-2.2% (inactive)
same,tube area decrease,[4],-22.1% (inactive)
same,GLP1 secretion stimulation,[5],3.6% (inactive)
same,inhibition of viability,[6],19.4% (inactive)
same,viability decrease (inhibition),[7],10% (inactive)
same,viability decrease (inhibition),[8],-5.6% (inactive)
same,inhibition,[9],-7.3% (inactive) and 0.348% (inactive)
same,fold change,"[12]; stronger effect = lower value, cell number ratio, induced over uninduced",0.966 (inactive)
same,fold change,[12]; [23],1.35
same,cell count,[12]; [24],9350
same,cell count,[12]; [25],9680
same,luciferase signal,[14],36 AU (inactive)
same,z-score,[16],0.32 (inactive)
CC(C)=CC1C(C(=O)OCc2cccc(Oc3ccccc3)c2)C1(C)C (centres undefined),parasite load remaining,[15],123% (inactive)
same,viability,[15],88.5%
same,nuclear beta-catenin stimulation,[1]; at 10 µM,1.3% (inactive)
same,nuclear beta-catenin stimulation,"[1]; stimulation, at 2 µM",2.5%
same,insulin secretion stimulation,[2],2.9% (inactive)
same,viability decrease,[3],-21.3% (inactive)
same,tube area decrease,[4],-14.2% (inactive)
same,GLP1 secretion stimulation,[5],1.7% (inactive)
same,inhibition of viability,[6],15.9% (inactive)
same,viability decrease (inhibition),[7],16.2% (inactive)
same,viability decrease (inhibition),[8],31.4% (inactive)
same,inhibition,[9],-5.61% (inactive)
same,red/green cell ratio (normalised),[10],0.95 (inactive)
same,normalised cell number,[10]; [21],1.25
same,normalised cell number,[10]; [22],1.19
same,activity remaining,[11],99.1% (inactive)
same,remaining NAD,[13],10 nM (inactive)
Oc1ccc(Cl)cc1,score,[17],0.2
same,cytochrome c release ratio,[18],0.97
same,inhibition of aggregation,[19],31.7%
same,parasite load remaining,[15],99.5% (inactive) and 63.2% (inactive)
same,viability,[15],70.5% and 93.7%
same,nuclear beta-catenin stimulation,[1]; at 10 µM,0.8% (inactive)
same,nuclear beta-catenin stimulation,"[1]; stimulation, at 2 µM",0.5%
same,insulin secretion stimulation,[2],-0.7% (inactive)
same,viability decrease,[3],21.3% (inactive)
same,tube area decrease,[4],12.2% (inactive)
same,GLP1 secretion stimulation,[5],0.3% (inactive)
same,inhibition of viability,[6],17.9% (inactive)
same,viability decrease (inhibition),[7],34.5% (inactive)
same,viability decrease (inhibition),[8],6.1% (inactive)
same,inhibition,[9],15% (inactive)
same,red/green cell ratio (normalised),[10],0.99 (inactive)
same,normalised cell number,[10]; [21],1.1
same,normalised cell number,[10]; [22],1.09
same,activity remaining,[11],115% (inactive)
same,fold change,[12]; stronger effect = lower value,0.923 (inactive)
same,fold change,[12]; [23],1.34
same,cell count,[12]; [24],11600
same,cell count,[12]; [25],12500
same,remaining NAD,[13],10 nM (inactive)
same,luciferase signal,[14],52 AU (inactive)
NC(=O)c1cc([N+](=O)[O-])cc([N+](=O)[O-])c1,score,[17],1.47
same,cytochrome c release ratio,[18],0.54
same,inhibition of aggregation,[19],72.4%
same,parasite load remaining,[15],66.1% (inactive) and 34.1% (inactive)
same,viability,[15],71.7% and 90.1%
same,nuclear beta-catenin stimulation,[1]; at 10 µM,-1.3% (inactive)
same,nuclear beta-catenin stimulation,"[1]; stimulation, at 2 µM",-1.6%
same,insulin secretion stimulation,[2],0.7% (inactive)
same,viability decrease,[3],30.5% (inactive)
same,tube area decrease,[4],-14.6% (inactive)
same,GLP1 secretion stimulation,[5],-0.8% (inactive)
same,inhibition of viability,[6],37.6% (inactive)
same,viability decrease (inhibition),[7],67.6% (active)
same,viability decrease (inhibition),[8],6.7% (inactive)
same,inhibition,[9],8.1% (inactive)
same,red/green cell ratio (normalised),[10],0.97 (inactive)
same,normalised cell number,[10]; [21],0.99
same,normalised cell number,[10]; [22],0.96
same,activity remaining,[11],116% (inactive)
same,fold change,[12]; stronger effect = lower value,0.831 (inactive)
same,fold change,[12]; [23],2.03
same,cell count,[12]; [24],10800
same,cell count,[12]; [25],12900
same,remaining NAD,[13],10 nM (inactive)
same,luciferase signal,[14],40 AU (inactive)
Clc1ccc(CSC(Cn2ccnc2)c2ccc(Cl)cc2Cl)cc1 (centres undefined),score,[17],0.02
same,cytochrome c release ratio,[18],1.53
same,inhibition of aggregation,[19],26.4%
same,parasite load remaining,[15],45.1% (inactive) and 43.8% (inactive) and 9.3% (inactive)
same,viability,[15],77.3% and 59.6% and 86.4%
same,nuclear beta-catenin stimulation,[1]; at 10 µM,4.8% (inactive)
same,nuclear beta-catenin stimulation,"[1]; stimulation, at 2 µM",1.5%
same,insulin secretion stimulation,[2],2.6% (inactive)
same,viability decrease,[3],101% (active)
same,tube area decrease,[4],110% (active)
same,GLP1 secretion stimulation,[5],45.8% (active)
same,inhibition of viability,[6],102% (active)
same,viability decrease (inhibition),[7],141% (active)
same,viability decrease (inhibition),[8],104% (active)
same,inhibition,[9],1.36% (inactive)
same,red/green cell ratio (normalised),[10],0.91 (inactive)
same,normalised cell number,[10]; [21],1.1
same,normalised cell number,[10]; [22],1
same,activity remaining,[11],106% (inactive)
same,fold change,[12]; stronger effect = lower value,0.925 (inactive) and 0.946 (inactive) and 1.1 (inactive)
same,fold change,[12]; [23],1.29 and 0.637 and 1.2
same,cell count,[12]; [24],6020 and 7170 and 8360
same,cell count,[12]; [25],6500 and 7580 and 7600
same,z-score,[20]; [26],-0.246 (inactive) and 0.0301 (inactive)
same,z-score,[20]; [27],-0.177 and -0.00115
same,remaining NAD,[13],10 nM (inactive)
same,luciferase signal,[14],44 AU (inactive)
C[C@@H]1O[C@@H](O[C@H]2C[C@@H](O)[C@]3(CO)[C@H]4[C@H](O)C[C@]5(C)[C@@H](C6=CC(=O)OC6)CC[C@]5(O)[C@@H]4CC[C@]3(O)C2)[C@H](O)[C@H](O)[C@H]1O,parasite load remaining,[15],-1.77% (inactive) and 5.6% (inactive) and -0.23% (inactive)
same,viability,[15],38.8% and 25.7% and 34%
same,nuclear beta-catenin stimulation,[1]; at 10 µM,0% (inactive)
same,nuclear beta-catenin stimulation,"[1]; stimulation, at 2 µM",-1.2%
same,insulin secretion stimulation,[2],5.8% (inactive)
same,viability decrease,[3],84.8% (active)
same,tube area decrease,[4],112% (active)
same,GLP1 secretion stimulation,[5],9.2% (inactive)
same,inhibition of viability,[6],56.6% (active)
same,viability decrease (inhibition),[7],61% (active)
same,viability decrease (inhibition),[8],77.4% (active)
same,inhibition,[9],-10.9% (inactive)
same,fold change,[12]; stronger effect = lower value,0.999 (inactive) and 0.916 (inactive) and 0.73 (inactive)
same,fold change,[12]; [23],0.275 and 1.45 and 1.97
same,cell count,[12]; [24],345 and 529 and 320
same,cell count,[12]; [25],346 and 578 and 438
same,z-score,[20]; [26],2.21 (active)
same,z-score,[20]; [27],-0.329
same,remaining NAD,[13],10 nM (inactive)
same,luciferase signal,[14],16 AU (inactive)
same,z-score,[16],-1.23 (inactive) and -2.25 (inactive)
